Our source for the Percent Effect values is ChEMBL document CHEMBL3988442, “University of Dundee, Small-Polar-MMV Screening Library” (2021).

Parameters in all cases: scale not given: direction of the effect not stated beside the values
The target in assay [1] is Protein translocase subunit SecA (Escherichia coli (strain K12)) (UniProt P10408). Put plainly: Assay to Identify E. coli SecA ATPase Inhibitors. The assay is classed as functional. As to conditions: 30 µM.
The target in assay [2] is T1, Ubiquitin-activating enzyme e1, putative (Leishmania donovani (strain BPK282A1)) (UniProt E9BSI1).
T1 sequence (whole entry): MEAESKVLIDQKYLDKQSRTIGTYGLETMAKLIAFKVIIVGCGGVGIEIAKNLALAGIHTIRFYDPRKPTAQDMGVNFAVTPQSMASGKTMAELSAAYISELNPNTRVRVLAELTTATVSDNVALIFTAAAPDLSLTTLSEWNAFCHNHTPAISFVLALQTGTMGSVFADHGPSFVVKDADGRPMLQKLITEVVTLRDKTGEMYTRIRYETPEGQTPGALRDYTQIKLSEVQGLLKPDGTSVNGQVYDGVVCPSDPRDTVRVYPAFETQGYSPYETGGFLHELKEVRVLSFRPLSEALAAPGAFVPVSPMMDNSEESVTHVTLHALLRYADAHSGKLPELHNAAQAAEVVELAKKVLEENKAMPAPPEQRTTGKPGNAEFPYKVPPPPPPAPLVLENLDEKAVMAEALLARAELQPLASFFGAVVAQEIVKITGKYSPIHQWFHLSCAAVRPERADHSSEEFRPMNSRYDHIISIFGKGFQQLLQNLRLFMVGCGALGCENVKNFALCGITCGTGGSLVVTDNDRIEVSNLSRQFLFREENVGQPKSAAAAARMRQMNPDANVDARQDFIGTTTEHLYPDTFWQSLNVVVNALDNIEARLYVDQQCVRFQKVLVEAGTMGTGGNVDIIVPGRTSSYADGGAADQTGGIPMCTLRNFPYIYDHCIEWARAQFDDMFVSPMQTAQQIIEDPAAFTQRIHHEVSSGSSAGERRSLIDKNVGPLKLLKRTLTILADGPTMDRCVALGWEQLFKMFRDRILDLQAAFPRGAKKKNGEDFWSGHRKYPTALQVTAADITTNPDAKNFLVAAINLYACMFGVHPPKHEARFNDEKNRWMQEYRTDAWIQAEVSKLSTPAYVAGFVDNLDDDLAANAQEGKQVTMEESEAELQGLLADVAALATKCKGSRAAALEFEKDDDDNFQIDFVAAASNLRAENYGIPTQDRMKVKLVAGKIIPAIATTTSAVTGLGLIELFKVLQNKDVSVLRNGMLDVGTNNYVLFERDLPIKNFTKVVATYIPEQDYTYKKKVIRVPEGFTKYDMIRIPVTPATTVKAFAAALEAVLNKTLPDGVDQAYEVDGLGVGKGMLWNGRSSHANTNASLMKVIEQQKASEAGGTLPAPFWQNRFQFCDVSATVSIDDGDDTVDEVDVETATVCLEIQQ
Put plainly: Leishmania donovani Ubiquitin Activating Enzyme (LdE1). The assay is classed as functional. As to conditions: 30 µM.

Assay [3] deals with Sialic acid-binding Ig-like lectin 9 (Homo sapiens) (UniProt Q9Y336). The assay is described as follows: Hs-Siglec9 ALPHAscreen SOP 20170721. As to conditions: 10 µM. (In general: In Alpha technology, singlet oxygen from a donor bead excites a nearby acceptor bead.)
A further assay concerns Trypanosoma cruzi. The assay is described as follows: Trypanosoma cruzi phosphomannomutase and mannose-1-phosphate guanylyltransferase assay. The assay is classed as functional. Conditions: 10 µM.
The target of assay [4] is T2, Arginase-2, mitochondrial (Homo sapiens) (UniProt P78540).
T2 sequence (whole entry): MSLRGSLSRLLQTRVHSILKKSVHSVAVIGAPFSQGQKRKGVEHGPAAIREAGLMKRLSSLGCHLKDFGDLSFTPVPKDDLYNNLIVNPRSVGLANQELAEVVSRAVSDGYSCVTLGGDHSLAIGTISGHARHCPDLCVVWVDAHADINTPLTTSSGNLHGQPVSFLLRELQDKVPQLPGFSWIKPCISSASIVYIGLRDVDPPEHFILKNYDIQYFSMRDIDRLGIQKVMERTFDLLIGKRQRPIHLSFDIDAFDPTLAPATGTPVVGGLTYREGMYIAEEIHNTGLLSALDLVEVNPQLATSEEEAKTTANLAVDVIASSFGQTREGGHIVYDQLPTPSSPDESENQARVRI
The assay is described as follows: in vitro enzyme assay to detect the production of urea directly proportional to the activity of Arginase II. Further: in the data most compounds retested in dose-response had high values. As to conditions: 33.3 µM. It counts as functional.

Assay [5] concerns the target T3, Proteasome subunit beta (Trypanosoma cruzi) (UniProt O96673).
T3 sequence (whole entry): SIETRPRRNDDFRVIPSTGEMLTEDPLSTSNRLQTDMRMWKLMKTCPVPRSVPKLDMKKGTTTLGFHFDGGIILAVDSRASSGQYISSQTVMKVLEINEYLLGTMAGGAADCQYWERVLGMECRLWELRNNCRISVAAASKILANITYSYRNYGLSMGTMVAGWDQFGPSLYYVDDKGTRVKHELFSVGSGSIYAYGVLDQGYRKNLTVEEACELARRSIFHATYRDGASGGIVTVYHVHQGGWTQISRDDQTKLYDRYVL
The assay is described as follows: Trypanosoma cruzi proteasome chymotrypsin-like activity (TcProtChymo) assay. Further: in the data most compounds retested in dose-response had high values. It counts as functional. Conditions: 9.37 µM.

For the next assay, the species on record is Homo sapiens. The assay is described as follows: To identify inhibition of the IFN signalling (Jak-Stat) pathway via expression of an eGFP reporter gene under the control of an IFN-stimulated response element (ISRE) containing MxA promoter. The assay is classed as functional. As to conditions: 30 µM.
Assay [6] addresses T4, Tyrosyl-tRNA synthetase, putative (Trypanosoma cruzi (strain CL Brener)) (UniProt Q4DSP6).
T4 sequence (whole entry): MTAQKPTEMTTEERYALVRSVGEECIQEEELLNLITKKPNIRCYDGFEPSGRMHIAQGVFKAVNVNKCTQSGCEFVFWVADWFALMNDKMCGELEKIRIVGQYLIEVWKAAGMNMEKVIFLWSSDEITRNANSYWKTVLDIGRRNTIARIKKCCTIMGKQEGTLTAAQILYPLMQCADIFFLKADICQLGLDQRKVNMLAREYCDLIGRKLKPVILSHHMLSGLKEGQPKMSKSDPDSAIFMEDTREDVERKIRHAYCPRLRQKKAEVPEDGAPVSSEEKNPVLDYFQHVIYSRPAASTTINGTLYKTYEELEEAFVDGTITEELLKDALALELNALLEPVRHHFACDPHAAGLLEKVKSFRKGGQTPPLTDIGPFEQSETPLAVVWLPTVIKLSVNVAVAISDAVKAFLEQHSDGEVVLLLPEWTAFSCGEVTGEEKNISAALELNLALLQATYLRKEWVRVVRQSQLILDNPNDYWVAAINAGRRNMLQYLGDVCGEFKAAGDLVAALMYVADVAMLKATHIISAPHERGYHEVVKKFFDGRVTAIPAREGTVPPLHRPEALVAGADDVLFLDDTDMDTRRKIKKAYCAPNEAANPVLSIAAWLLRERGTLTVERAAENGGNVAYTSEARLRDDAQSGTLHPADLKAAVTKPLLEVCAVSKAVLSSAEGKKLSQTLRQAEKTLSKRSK
Put plainly: Trypanosoma cruzi tyrosyl tRNA synthetase (TcYRS) _High Tyrosine SOP. Further: in the data most compounds retested in dose-response had high values. As to conditions: 30 µM. The assay is classed as functional.

Assay [7] concerns the target T4, Tyrosyl-tRNA synthetase, putative (Trypanosoma cruzi (strain CL Brener)). Put plainly: Trypanosoma cruzi tyrosyl tRNA synthetase (TcYRS) SOP. As to conditions: 30 µM. It counts as functional.
The target of assay [8] is Chromo domain-containing protein 1 (Saccharomyces cerevisiae (strain ATCC 204508 / S288c) (Baker's yeast)) (UniProt P32657). Put plainly: ScCHD-1 Enzyme Inhibition Assay. Further: in the data most compounds retested in dose-response had high values. It counts as functional. Conditions: 30 µM.

For some assays here: Potency and affinity values are given separately.

Chain of Protein translocase subunit SecA (Escherichia coli (strain K12)) (P10408 whole entry): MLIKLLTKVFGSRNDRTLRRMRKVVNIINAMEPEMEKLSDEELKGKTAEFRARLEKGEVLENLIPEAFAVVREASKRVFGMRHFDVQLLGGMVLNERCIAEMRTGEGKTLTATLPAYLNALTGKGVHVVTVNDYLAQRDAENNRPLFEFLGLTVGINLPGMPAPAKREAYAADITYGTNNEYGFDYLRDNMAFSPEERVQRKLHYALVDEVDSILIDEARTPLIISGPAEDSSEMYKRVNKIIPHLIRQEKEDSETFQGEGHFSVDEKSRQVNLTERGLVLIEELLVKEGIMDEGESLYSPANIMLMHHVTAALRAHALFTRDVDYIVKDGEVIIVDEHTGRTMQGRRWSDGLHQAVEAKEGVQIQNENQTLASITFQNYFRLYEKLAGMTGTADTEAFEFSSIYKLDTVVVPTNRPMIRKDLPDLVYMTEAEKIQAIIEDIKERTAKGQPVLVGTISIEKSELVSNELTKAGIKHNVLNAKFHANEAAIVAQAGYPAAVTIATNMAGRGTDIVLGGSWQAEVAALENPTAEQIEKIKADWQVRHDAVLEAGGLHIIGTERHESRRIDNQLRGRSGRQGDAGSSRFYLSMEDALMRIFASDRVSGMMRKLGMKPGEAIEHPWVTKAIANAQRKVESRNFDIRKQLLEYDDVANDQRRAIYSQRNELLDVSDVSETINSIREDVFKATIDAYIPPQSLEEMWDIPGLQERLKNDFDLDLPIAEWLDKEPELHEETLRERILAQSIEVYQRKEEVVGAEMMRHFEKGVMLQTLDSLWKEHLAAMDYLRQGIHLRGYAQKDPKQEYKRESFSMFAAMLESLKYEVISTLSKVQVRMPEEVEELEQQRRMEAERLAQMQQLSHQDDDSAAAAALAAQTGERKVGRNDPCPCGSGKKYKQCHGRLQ
Chain of Sialic acid-binding Ig-like lectin 9 (Homo sapiens) (Q9Y336 whole entry): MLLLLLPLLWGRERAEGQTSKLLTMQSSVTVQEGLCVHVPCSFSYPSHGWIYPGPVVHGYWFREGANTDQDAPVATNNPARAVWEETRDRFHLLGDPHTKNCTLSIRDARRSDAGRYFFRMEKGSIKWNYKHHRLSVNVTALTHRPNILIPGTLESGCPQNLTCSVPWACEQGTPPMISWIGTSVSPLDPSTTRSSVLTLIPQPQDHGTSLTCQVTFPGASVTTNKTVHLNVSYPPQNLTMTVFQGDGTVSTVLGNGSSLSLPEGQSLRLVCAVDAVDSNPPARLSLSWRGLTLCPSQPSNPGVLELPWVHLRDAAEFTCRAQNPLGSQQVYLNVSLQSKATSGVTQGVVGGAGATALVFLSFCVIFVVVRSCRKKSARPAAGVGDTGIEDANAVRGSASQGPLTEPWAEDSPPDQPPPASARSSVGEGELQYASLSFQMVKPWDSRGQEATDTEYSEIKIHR
Chain of Chromo domain-containing protein 1 (Saccharomyces cerevisiae (strain ATCC 204508 / S288c) (Baker's yeast)) (P32657 whole entry, the tested form may be a part): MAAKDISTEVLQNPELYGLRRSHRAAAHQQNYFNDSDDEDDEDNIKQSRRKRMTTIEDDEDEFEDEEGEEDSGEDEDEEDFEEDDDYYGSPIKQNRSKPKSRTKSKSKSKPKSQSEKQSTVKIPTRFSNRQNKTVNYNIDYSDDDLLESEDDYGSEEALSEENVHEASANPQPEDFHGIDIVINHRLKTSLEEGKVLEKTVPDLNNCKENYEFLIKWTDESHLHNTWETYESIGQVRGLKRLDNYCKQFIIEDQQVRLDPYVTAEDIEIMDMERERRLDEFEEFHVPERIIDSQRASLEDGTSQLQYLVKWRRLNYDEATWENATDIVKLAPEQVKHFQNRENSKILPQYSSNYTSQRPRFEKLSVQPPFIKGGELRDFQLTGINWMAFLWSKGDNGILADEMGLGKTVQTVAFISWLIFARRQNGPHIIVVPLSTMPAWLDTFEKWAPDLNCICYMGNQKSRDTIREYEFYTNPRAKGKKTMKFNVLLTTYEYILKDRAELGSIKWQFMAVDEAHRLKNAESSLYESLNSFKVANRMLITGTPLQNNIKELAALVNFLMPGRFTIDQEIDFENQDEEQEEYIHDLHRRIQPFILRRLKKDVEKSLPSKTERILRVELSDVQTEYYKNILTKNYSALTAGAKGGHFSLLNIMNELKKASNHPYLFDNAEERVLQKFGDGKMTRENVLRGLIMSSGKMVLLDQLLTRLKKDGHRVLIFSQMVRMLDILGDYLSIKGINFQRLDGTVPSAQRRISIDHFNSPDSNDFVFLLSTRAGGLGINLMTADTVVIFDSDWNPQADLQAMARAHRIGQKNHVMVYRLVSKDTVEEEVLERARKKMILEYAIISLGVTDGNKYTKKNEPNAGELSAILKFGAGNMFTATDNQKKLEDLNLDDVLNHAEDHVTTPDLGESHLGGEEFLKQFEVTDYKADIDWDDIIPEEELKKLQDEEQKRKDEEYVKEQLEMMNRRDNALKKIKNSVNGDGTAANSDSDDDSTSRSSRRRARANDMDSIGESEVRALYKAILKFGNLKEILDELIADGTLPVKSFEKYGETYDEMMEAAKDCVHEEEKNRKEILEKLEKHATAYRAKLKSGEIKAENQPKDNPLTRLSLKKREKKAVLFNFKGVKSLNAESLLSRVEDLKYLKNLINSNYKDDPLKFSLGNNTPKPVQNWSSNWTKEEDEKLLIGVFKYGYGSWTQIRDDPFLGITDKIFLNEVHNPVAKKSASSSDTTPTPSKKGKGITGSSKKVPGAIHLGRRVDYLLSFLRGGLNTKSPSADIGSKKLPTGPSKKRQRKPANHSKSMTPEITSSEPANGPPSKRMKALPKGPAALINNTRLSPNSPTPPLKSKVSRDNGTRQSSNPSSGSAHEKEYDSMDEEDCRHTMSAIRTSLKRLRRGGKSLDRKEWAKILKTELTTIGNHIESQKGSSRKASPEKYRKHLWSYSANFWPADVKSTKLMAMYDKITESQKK

Turning to `CN(C)C[C@@H]1C[C@@H]2CN(C(=O)c3ccoc3)CC[C@@H]2N1CC1CC1`, the Percent Effect is -7.24% in assay [1]; 11.7% in assay [2]; 1.31% in [3]; -6.19% in the assay on Trypanosoma cruzi; 0.913% in [4]; 0.429% in [5]. Besides, the Percent Effect in the assay listed under Homo sapiens is 11.2%; in [6] it was -4.83%; in assay [7], -2.5%; in assay [8] it was -4.24%.
Regarding `COc1cc(C)nc(N2CCN(C(=O)CN(C)C3CC3)CC2)n1`, the Percent Effect is -5.5% in [1]; 7.69% in [2]; -4.33% in [3]; -3.1% in the assay on Trypanosoma cruzi; -1.23% in assay [4]; 2.99% in assay [5]. Besides, the Percent Effect in the assay filed under Homo sapiens was 28.9%; in assay [6], -1.44%; in assay [7] it was 8.43%; in assay [8], 0.147%.
Turning to `CNC(=O)COc1ccccc1CNC1CCc2ncnn2C1` (stereo not given), the Percent Effect in assay [1] was -1.08%; in assay [2], 2.56%; in assay [3] it was -25.1%; with Trypanosoma cruzi, 6.67%; in assay [4], -1.23%; in assay [5], 18.7%. The Percent Effect in the assay listed under Homo sapiens came to 13.3%; in assay [6], 6.22%; in assay [7] it was 20.5%; in [8], 44.8%.
In the case of `CNC(=O)c1ccc(C2CN(C(=O)COC)CCO2)nc1` (stereo not given), the Percent Effect in assay [1] was 0.488%; in assay [2] it was 9.33%; in [3] it was 3.63%; with Trypanosoma cruzi it was -4.14%; in assay [4] it was 3.54%; in [5], 7.39%. For the same molecule, the Percent Effect in the assay listed under Homo sapiens was 0.241%; in assay [6], 2.12%; in assay [7], 7.5%; in assay [8], -21.4%.
Turning to `COCc1nc(C(=O)NS(=O)(=O)c2ccc(C)s2)cs1`, the Percent Effect is -1.18% in [1]; -5.13% in [2]; -1.4% in assay [3]; -5.35% with Trypanosoma cruzi; 6.56% in assay [4]; -7.25% in assay [5]. In addition, the Percent Effect in the assay listed under Homo sapiens was 18.7%; in [6], 1.44%; in [7], 1.21%; in [8], -0.772%.
As for `Cc1cccc(CN2C(=O)CCC23CCN(Cc2cccn2C)CC3)n1`, the Percent Effect in [1] is -2.82%; in [2], 27.3%; in assay [3], -0.409%; in the assay with Trypanosoma cruzi it was -0.75%; in [4] it was 0.457%; in [5], 16.9%. Also, the Percent Effect in the assay listed under Homo sapiens is 23.5%; in assay [6], 9.66%; in [7], 22.5%; in assay [8], -11.1%.
For `Cc1ccc(NC(=O)C2CSCN2C(=O)c2cnn(C)c2)c(C)c1` (stereo not given), the Percent Effect is -6.12% in assay [1]; 5.13% in [2]; 11% in assay [3]; 3.29% in the assay on Trypanosoma cruzi; -0.41% in assay [4]; -1.28% in assay [5]. The Percent Effect in the assay filed under Homo sapiens is 0.716%; in assay [6], 4.31%; in assay [7] it was 18.1%; in assay [8], -1.32%.
As for `CN(CC(=O)N1CCCN(Cc2cscn2)CC1)c1cnccn1`, the Percent Effect is 0.471% in assay [1]; -18.2% in [2]; 7.79% in assay [3]; -4.29% in the assay on Trypanosoma cruzi; -3.07% in assay [4]; 0.351% in assay [5]. In addition, the Percent Effect in the assay filed under Homo sapiens is 9.75%; in assay [6], 0%; in [7], 4.71%; in assay [8] it was 5.41%.
Regarding `Cc1csc(N2CCCN(C(=O)c3c(C)oc(C)c3C)CC2)n1`, the Percent Effect in assay [1] is -7.12%; in assay [2], 18.7%; in [3], 3.18%; in the assay with Trypanosoma cruzi, 4.22%; in assay [4], -1.77%; in [5], 20.1%. In addition, the Percent Effect was 8.84% in the assay filed under Homo sapiens, 7.89% in assay [6], 17.9% in assay [7] and -8.96% in [8].
For the molecule `Cc1cnn(CC2CCCCN2C(=O)c2cc(Cl)c[nH]2)c1` (stereo not given), the Percent Effect was -3.19% in [1]; 20.8% in assay [2]; 10.9% in [3]; 6.53% in the assay with Trypanosoma cruzi; -5.53% in assay [4]; 6.67% in [5]. Also, the Percent Effect in the assay listed under Homo sapiens is 15.7%; in [6], 5.88%; in assay [7], 23.5%; in assay [8], -9.18%.
`O=C(CC1CC1)N1C[C@@H]2CCN(c3cnccn3)C[C@@H]2C1`: the Percent Effect was -1.69% in assay [1]; 14.3% in assay [2]; 4.05% in [3]; 1.69% with Trypanosoma cruzi; 0.913% in assay [4]; 5.06% in assay [5]. Further, the Percent Effect in the assay filed under Homo sapiens was 16.8%; in assay [6], 5.8%; in assay [7], 15%; in assay [8], -3.72%.
